Source: PubChem (National Center for Advancing Translational Sciences (NCATS))
KCNH2 WT inh: inhibitors of human wildtype KCNH2 potassium channel. Q12809. U2OS, BacMam KCNH2, thallium flux FluxOr; stronger effect = lower value. activity change, % at 1.84 µM. 0.37% of 340,000 active. AID 720551;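 active = maximum activity change below -70%; inconclusive = maximum activity change between -70% and -50%; inactive = maximum activity change above -50%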
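U2OS cells were transduced with wild-type KCNH2 virus (2.03 x 10^8 / mL) for 4 h at room temperature, then cultured overnight at 37 C. Thallium flux was read with FluxOr dye. Rate constants were normalized to DMSO controls.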
USP1 inh: blocks the human USP1/UAF1 deubiquitinase complex; O94782; recombinant USP1/UAF1, Ub-Rhodamine cleavage fluorescence; Potency, µM (series often up to 57.1 µM), actives largely listed as inhibitors; 0.23% of 390,000 active; AID 743255; active = well fitted inhibition curve with a large enough effect; inconclusive = small, poorly fitted or top-dose-only effect; inactive = no such curve, though single readings can be large or run the other way; also: nearly all actives have a fitted effect of over 60% in size
Target sequence (O94782 whole entry, looked up): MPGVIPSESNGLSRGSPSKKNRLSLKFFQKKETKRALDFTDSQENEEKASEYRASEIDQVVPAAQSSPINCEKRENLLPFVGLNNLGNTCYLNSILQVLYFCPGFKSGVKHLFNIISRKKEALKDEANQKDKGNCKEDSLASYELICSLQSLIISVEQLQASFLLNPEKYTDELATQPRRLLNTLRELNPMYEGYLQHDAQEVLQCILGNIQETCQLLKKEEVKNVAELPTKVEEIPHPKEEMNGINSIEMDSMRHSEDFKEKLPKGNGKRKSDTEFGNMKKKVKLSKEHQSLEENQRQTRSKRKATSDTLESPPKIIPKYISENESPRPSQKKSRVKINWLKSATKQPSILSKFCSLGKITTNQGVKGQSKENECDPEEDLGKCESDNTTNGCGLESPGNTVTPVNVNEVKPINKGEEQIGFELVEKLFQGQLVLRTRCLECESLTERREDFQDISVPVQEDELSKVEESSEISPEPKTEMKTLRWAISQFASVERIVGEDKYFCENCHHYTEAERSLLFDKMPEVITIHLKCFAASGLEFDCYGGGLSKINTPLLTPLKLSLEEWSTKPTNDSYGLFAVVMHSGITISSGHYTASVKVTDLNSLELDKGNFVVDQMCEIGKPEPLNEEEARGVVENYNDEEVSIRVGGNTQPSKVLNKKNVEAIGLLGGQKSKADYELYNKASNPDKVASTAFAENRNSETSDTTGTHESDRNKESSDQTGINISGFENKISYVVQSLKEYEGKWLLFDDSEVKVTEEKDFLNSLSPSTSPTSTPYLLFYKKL
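In this screen, compounds sit with the deubiquitinase complex (1nM) for 15 min at room temperature before Ub-Rho is added at 150nM final. Fluorescence rise is then followed for 6 reads every 60 seconds.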
KCNH2 3.1 block: KCNH2 3.1 (human) potassium channel inhibition; activity change, % (tested at about 1.8 µM); 0.95% of 340,000 active; U2OS KCNH2 3.1, thallium flux FluxOr; stronger effect = lower value;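 active = maximum activity change below -70%; inconclusive = maximum activity change from -70% to -50%; inactive = maximum activity change above -50%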;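 also: thallium influx rate constant from kinetic fluorescence after stimulation buffer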
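Thallium flux read-out: FluxOr dye with Red40 quencher in HBSS/HEPES, 45 min at RT. Rate constants from kinetic reads were normalized to positive and negative DMSO controls. Cells: U2OS virally expressing the 3.1 isoform.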
Giardia killer: Giardia lamblia killing; Giardia lamblia trophozoite viability; activity change, % at 7.66 µM, hits read low; 0.15% of 340,000 active; in the data active = activity change below about -80%; inconclusive = between about -30% and that limit;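 also: parasites exposed to compound for two days anaerobically before the ATP read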
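Viability, read as ATP luminescence: trophozoites at 100 cells/well, compound added, 48 hrs anaerobic at 37 deg C, then 15-30 min room-temperature development before reading.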
FBPA coupling cs: coupling enzyme interference in Giardia aldolase counter-screen. activity change, negative = inhibition, % at 58.2 µM, hits read low. AID 2472. coupling enzyme system counterscreen, AmpLite Red fluorescence. 0.67% of 290,000 active; in the data active = activity change below about -30%
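Final compound at 57.5 uM, incubated 10 min at RT with coupling enzyme reagent (glyceraldehyde-3-phosphate), then 20 min with substrate and AmpLite Red detection. Fluorescence read at 525/598 nm; tests interference with the coupling assay, not aldolase inhibition.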
Large screens that a line does not name were inactive. Sampled rows, rich in hits. Any-hit rate of the full collection: about 1.7%.

Cc1ccc(-c2nc3ncccc3o2)cc1NC(=O)c1ccccc1Br	none (no result: KCNH2 WT inh, KCNH2 3.1 block, Giardia killer, FBPA coupling cs)
O=C1c2cccc3cccc(c23)C(=O)N1/N=C/c1ccc(O)cc1O	none
COc1ccccc1NC(=O)CCNS(=O)(=O)c1ccc2c(c1)CCN2C(=O)C1CC1	none (no result: KCNH2 WT inh, KCNH2 3.1 block, Giardia killer, FBPA coupling cs)
COC(=O)c1ccc(COC(=O)C2CCN(S(=O)(=O)c3c(C)cc(C)cc3C)CC2)o1	none (no result: Giardia killer, FBPA coupling cs)
Cc1ccccc1OCC(O)CN1CCC(C)CC1 (configuration not stated)	KCNH2 3.1 block -80.5
CCCNC(=O)c1ccc(N2CCC3(CC2)CC(c2ccccc2)=NO3)c(NC(=O)c2cccc(OC)c2)c1	KCNH2 WT inh -92, KCNH2 3.1 block -97
COc1ccc(OC(=O)N(C)C[C@H]2OCc3cn(nn3)CCCC(=O)N([C@H](C)CO)C[C@@H]2C)cc1	none (no result: Giardia killer, FBPA coupling cs)
O=C(O)c1ccccc1-c1ccc(/C=C/c2cc(C(F)(F)F)[nH]c(=O)n2)o1	USP1 inh 28µM
O=C(CCS(=O)(=O)c1ccc(F)cc1)Nc1nccs1	none (no result: Giardia killer, FBPA coupling cs)
CCN(CC)c1nc(N)nc(NS(=O)(=O)c2ccc(Cl)cc2)n1	FBPA coupling cs -33
O=C1C(=O)C(c2cc(O)c(O)c(O)c2)Oc2cc(O)cc(O)c21 (configuration not stated)	none (no result: KCNH2 WT inh, USP1 inh, KCNH2 3.1 block, FBPA coupling cs)
OC(COCc1ccc(Cl)cc1)CN1CCN(CC(O)COCc2ccc(Cl)cc2)CC1 (configuration not stated)	KCNH2 3.1 block -88
COC(=O)COc1ccc(/C=N/NC(=O)CN(c2ccccc2OC)S(=O)(=O)c2ccccc2)cc1	KCNH2 3.1 block -89
CCc1ccc(CNc2ccc3c(c2)ncn3CC)cc1	none (no result: KCNH2 WT inh, KCNH2 3.1 block)
COc1ccc(CCNC(=O)CSc2nnc(C(C)N(C)C)n2Cc2ccccc2)cc1OC (configuration not stated)	KCNH2 3.1 block -71
O=C(O)CC/C(=N\NC(=O)c1ccncc1)c1ccccc1	KCNH2 WT inh -134, KCNH2 3.1 block -161
Cc1ccc(C)c2[nH]c(=O)c(CN(Cc3nnnn3C3CCCCC3)CC3CCCO3)cc12 (configuration not stated)	FBPA coupling cs -36.6
COc1ccc(OC)c(NC(=O)COC(=O)CN2C(=O)NC3(CCCC3)C2=O)c1	none (no result: FBPA coupling cs)
COc1ccc(CC2(CO)CCN(Cc3cccc4nccnc34)CC2)cc1	none
CCNC1=C(Cl)C(=O)c2ccccc2C1=O	USP1 inh inconclusive, FBPA coupling cs -33.0
CC(=O)N1CCCC1c1nc2ccccc2n1Cc1cccc(C)c1 (configuration not stated)	none (no result: KCNH2 WT inh, KCNH2 3.1 block, Giardia killer, FBPA coupling cs)
COC(=O)c1nnn(-c2ccc(F)c(Cl)c2)c1C(=O)OC	KCNH2 3.1 block -70
CCOC(=O)C1=C(C)OC2(O)c3ccccc3C(=O)C12O (configuration not stated)	USP1 inh 13µM
CC[C@H](C)[C@H](NC(=O)[C@H](Cc1ccc(O)cc1)NC(=O)[C@H](Cc1cnc[nH]1)NC(=O)[C@H](CCCNC(=N)N)NC(=O)[C@H](CC(C)C)NC(=O)[C@H](C)NC(=O)[C@H](CO)NC(=O)[C@H](Cc1ccc(O)cc1)NC(=O)[C@H](Cc1ccc(O)cc1)NC(=O)[C@H](CCCNC(=N)N)NC(=O)[C@H](C)NC(=O)[C@H](CC(C)C)NC(=O)[C@H](CC(=O)O)NC(=O)[C@H](CCC(=O)O)NC(=O)[C@H](C)NC(=O)[C@@H]1CCCN1C(=O)[C@H](C)NC(=O)[C@H](CC(=O)O)NC(=O)[C@H](CCC(=O)O)NC(=O)CNC(=O)[C@@H]1CCCN1C(=O)[C@H](CC(N)=O)NC(=O)[C@H](CC(=O)O)NC(=O)[C@@H]1CCCN1C(=O)[C@H](CCCCN)NC(=O)[C@@H](N)CO)C(=O)N[C@@H](CC(N)=O)C(=O)N[C@@H](CC(C)C)C(=O)N[C@H](C(=O)N[C@H](C(=O)N[C@@H](CCCNC(=N)N)C(=O)N[C@@H](CCC(N)=O)C(=O)N[C@@H](CCCNC(=N)N)C(=O)N[C@@H](Cc1ccc(O)cc1)C(N)=O)[C@@H](C)O)[C@@H](C)CC	none (no result: KCNH2 WT inh, USP1 inh, KCNH2 3.1 block, Giardia killer)
CC(=O)Nc1ccc(S(=O)(=O)NCCOc2ccc(Cl)cc2C)cc1	KCNH2 WT inh -120.2, KCNH2 3.1 block -190.4
Cn1c(=O)[nH]c(=O)c2c1nc(SCCN1CCCCC1)n2Cc1ccccc1	KCNH2 3.1 block -74
CCNCCNC(=O)c1c(O)c2cccc3c2n(c1=O)CCC3	KCNH2 WT inh -179
Cc1c(CN2CCC(CO)(Cc3ccccc3)CC2)c2ccccc2n1C	none
CCCCC[C@@H](/C=C/C1C(=O)C=C[C@H]1C/C=C\CCCC(=O)OC)OC(C)=O (some centres not stated)	USP1 inh inconclusive (no result: FBPA coupling cs)
Cc1ccc2nc(N/N=C\c3ccc([N+](=O)[O-])o3)nc(-c3ccccc3)c2c1	KCNH2 3.1 block -97, Giardia killer -99
Cc1cccc(N2CCN(CC(O)COc3ccccc3)CC2)c1 (configuration not stated)	none (no result: FBPA coupling cs)
O=C(NCCc1ccccc1)c1ccc(NC(=O)C2CCCC2)cc1	none (no result: FBPA coupling cs)
Cc1ccc(NC(=O)C(c2ccccc2)N2CCN(CC(=O)NC3CC3)CC2)cc1Cl (configuration not stated)	none (no result: FBPA coupling cs)
Cc1ccc(C(=O)C(OC(=O)CNC(=O)COc2ccccc2C)c2ccccc2)cc1 (configuration not stated)	none (no result: KCNH2 WT inh, USP1 inh, KCNH2 3.1 block, FBPA coupling cs)
COc1ccc(CNC(=O)Cc2c(C)c3c(cc(C)c4c(C)coc43)oc2=O)cc1	none (no result: KCNH2 WT inh, KCNH2 3.1 block, Giardia killer, FBPA coupling cs)
Cc1ccc(NS(=O)(=O)c2cc(C(=O)N3CCc4ccccc4C3)ccc2Cl)cc1	KCNH2 WT inh -261
CCC(C)(C)C(=O)Nc1cc([N+](=O)[O-])ccc1F	KCNH2 WT inh -249.7, KCNH2 3.1 block -175.5
CCOc1ccccc1NS(=O)(=O)c1ccc2c(c1)CC(C)N2C(=O)C1CCC1 (configuration not stated)	none (no result: KCNH2 WT inh, KCNH2 3.1 block, Giardia killer, FBPA coupling cs)
COc1ccc(NC(=O)C(c2ccccc2)N2CCN(c3ccccn3)CC2)cc1Cl (configuration not stated)	KCNH2 3.1 block -109.0
O=C(C1CCCCC1)N1CCC(c2nc3c(nnn3Cc3ccccc3Cl)c(=O)[nH]2)CC1	none (no result: FBPA coupling cs)
CCCCN(C(=O)c1ccc(Cl)cc1)C1CC2CCC(C1)N2C (configuration not stated)	KCNH2 3.1 block -82
Cc1nc2ccccc2c(=O)n1/N=C/c1ccc(O)c(O)c1O	FBPA coupling cs -44.7
Cn1cccc1C1C(C#N)=C(N)OC2=C1C(=O)CCC2 (configuration not stated)	FBPA coupling cs -34
NC(=O)c1ccc(N=C2C(=O)Nc3ccc([N+](=O)[O-])cc32)cc1	USP1 inh 14µM, FBPA coupling cs -30
N=c1c2c(-c3ccccc3)c(-c3ccccc3)n(Cc3ccco3)c2ncn1Cc1ccccc1	none
COc1ccc(CC2(CO)CCN(Cc3ccc4c(c3)CCO4)CC2)cc1	KCNH2 WT inh -154.2, KCNH2 3.1 block -181.1
CCCCn1c(N)c(N(CC(C)C)C(=O)CCS(=O)(=O)c2ccc(C)cc2)c(=O)[nH]c1=O	none (no result: FBPA coupling cs)
CCCCCC(=O)NC(=S)Nc1ccc(N2CCCCC2)c(Cl)c1	none
